Screening results from PubChem.
PfM18AAP inh-1: PfM18AAP inhibitors, malaria aminopeptidase, primary screen, biochemical, QFRET, recombinant enzyme; H-Glu-NHMec fluorogenic cleavage; inhibition, % at 7.35 µM; 290,000 tested, 1.2% active; M18 aspartyl aminopeptidase (Plasmodium falciparum 3D7);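 active = inhibition above the campaign mean inhibition over all tested compounds plus 3 SD, cut at about 28% in these data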
Platelet DG rel: inhibitors of platelet dense granule secretion, primary screen, cell-based, MLPCN, human platelets. human platelet-rich plasma, SFLLRN dense granule ATP release, luminescence. 300,000 tested, 0.22% active. AID 1663, 2009. inhibition, %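 (compounds screened at 7.5 µM in platelet-rich plasma)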;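 active = mean replicate score, as percent of positive control, at or above 50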
Rce1 inh: yeast Rce1p protease inhibitors, primary screen, biochemical, fluorescence, cell-free homogeneous | calls only | yeast membranes, quenched prenylated peptide cleavage fluorescence | 290,000 tested, 0.27% active | AID 2563, 2010 | CAAX prenyl protease 2 (Saccharomyces cerevisiae (strain ATCC 204508 / S288c)), Q03530;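 active = fall in fluorescence gain of 50% or more versus controls, with final raw signal at or below 3038400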
Target sequence (Q03530 whole entry, looked up): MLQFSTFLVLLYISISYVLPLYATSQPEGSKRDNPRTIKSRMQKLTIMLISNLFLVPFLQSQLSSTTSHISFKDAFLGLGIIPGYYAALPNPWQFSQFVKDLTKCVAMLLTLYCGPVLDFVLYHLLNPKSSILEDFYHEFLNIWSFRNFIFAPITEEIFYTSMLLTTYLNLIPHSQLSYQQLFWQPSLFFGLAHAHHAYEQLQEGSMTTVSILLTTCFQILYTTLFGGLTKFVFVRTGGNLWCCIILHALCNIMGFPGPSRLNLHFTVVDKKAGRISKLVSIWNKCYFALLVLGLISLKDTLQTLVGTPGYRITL
ABHD5-PLIN5 inh: ABHD5-PLIN5 interaction inhibitors, primary screen, cell lysate, split luciferase complementation, luminescence; Perilipin-5 (Homo sapiens) + 1-acylglycerol-3-phosphate O-acyltransferase ABHD5 (Homo …; Split G. princeps luciferase complementation, 4 h; inhibition, % at 4 µM; 360,000 tested, 0.78% active; AID 602281, 2012;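 active = inhibition above the mean inhibition across every tested compound plus 3 SD, cut at about 22% in these data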
Exocytosis inh: LAMP-1 surface exposure blockers, TALL-104 cells – cell-based, flow cytometry, MLPCN library, primary screen | AID 651702, 2012 | inhibition, % at 10 µM | 360,000 tested, 0.66% active | TALL-104 LAMP-1 surface exposure; cells stimulated with thapsigargin and PMA;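 active = inhibition above about 55%, limit read from the data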
PfM18AAP inh-2: PfM18AAP inhibitors, malaria aminopeptidase, confirmation, biochemical, QFRET, recombinant enzyme, triplicate; shares compounds with PfM18AAP inh-1; inhibition, % at 7.35 µM; 2,400 tested, 28% active; H-Glu-NHMec fluorogenic cleavage;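 active = mean inhibition over replicate wells above the hit cutoff set for the earlier primary screen, cut at about 29% in these data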
CTSL1 counter: cathepsin L1 inhibitors, retest, confirmation, counter-screen for PFM18AAP inhibitor project, biochemical, QFRET, triplicate | shares compounds with PfM18AAP inh-1 | purified cathepsin L1, Z-Leu-Arg-MCA fluorescence | inhibition, % at 5.96 µM | AID 2178, 2009 | 2,400 tested, under 10 active;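 active = average inhibition across replicates above the hit cutoff set in the earlier primary screen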
Target sequence (P07711 whole entry, looked up): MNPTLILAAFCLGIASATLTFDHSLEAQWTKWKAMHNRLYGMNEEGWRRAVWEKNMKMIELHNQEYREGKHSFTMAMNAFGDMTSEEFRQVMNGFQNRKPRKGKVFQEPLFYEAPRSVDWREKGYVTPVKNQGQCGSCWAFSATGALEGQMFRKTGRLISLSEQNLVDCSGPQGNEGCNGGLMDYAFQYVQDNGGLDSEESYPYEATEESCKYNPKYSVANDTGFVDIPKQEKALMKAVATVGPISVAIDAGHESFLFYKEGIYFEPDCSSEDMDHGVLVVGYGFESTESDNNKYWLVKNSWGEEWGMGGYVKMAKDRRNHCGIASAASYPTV
Numbers stand for hits; – = inactive; · = no result shown. This is a sample that favours compounds with a hit; in the whole collection about 2.6% have one here.

SMILES | PfM18AAP inh-1 | Platelet DG rel | Rce1 inh | ABHD5-PLIN5 inh | Exocytosis inh | PfM18AAP inh-2 | CTSL1 counter
Cc1ccc(-c2nn[nH]n2)o1 | 76.4 | – | – | – | – | 53.5 | –
NS(=O)(=O)c1ccc(CCNC(=O)NC2(C(F)(F)F)Oc3ccccc3O2)cc1 | 67.3 | – | – | – | – | – | –
COc1ccccc1/C=C/C(=O)OC(C)CN1CCOCC1 (stereo not given) | 50.8 | – | – | – | – | – | –
CCC(Sc1nc2ncccc2[nH]1)C(=O)NC1CCC(C)CC1 (stereo not given) | – | – | – | – | – | · | ·
Cc1sc2cc3c(c(C(=O)c4ccccc4)[n+]2c1C)-c1cccc2cccc-3c12 | – | – | – | · | · | · | ·
O=C(NNC(=O)c1ccc[nH]1)Nc1cc(Cl)cc(Cl)c1 | 50.4 | – | – | – | – | 29.1 | –
Cc1ccc(C)c(N2CCN(C(=O)CCc3nc(-c4ccccc4C)no3)CC2)c1 | · | · | · | – | – | · | ·
Cc1ccc(C)c(NC(=O)NNC(=O)c2cc3occc3[nH]2)c1 | 49.2 | – | – | – | – | 28.7 | –
Cc1cc(C)nc(SCNC(=O)c2ccc(Cl)cc2)n1 | 51.5 | – | – | – | – | – | –
CCOC(=O)c1c(C2COc3ccccc3O2)csc1N (stereo not given) | 59.7 | – | – | – | – | – | –
O=C(Nn1cnnc1)c1cc(Cl)cc(Cl)c1 | 47.0 | – | – | – | – | 32.3 | –
CCN1/C(=C/C(=O)c2ccco2)Sc2ccccc21 | 46 | – | – | – | – | – | –
Oc1ccc(N2CCN(c3ncnc4sc5c(c34)CCC5)CC2)cc1 | 38.8 | – | – | – | – | – | –
CCOC(=O)N/N=C/c1ccccc1F | – | – | – | – | – | · | ·
CS(=O)(=O)c1ccc2nc(N)sc2c1 | – | – | – | – | – | · | ·
COCCCn1c(=O)c2ccccc2n2c(=S)[nH]nc12 | 34.6 | – | – | – | – | – | –
CC(=O)Cc1c(C(=O)O)c(C)nn1-c1ccccc1 | – | – | – | – | – | · | ·
Cc1ccc(C)c(S(=O)(=O)N2CCCC2CNC(=O)C(=O)NCc2cccs2)c1 (stereo not given) | · | – | – | – | – | · | ·
CCC(=O)/C=C1/Sc2ccccc2N1CC | 54 | – | – | – | – | – | –
Cc1cc2c(=Cc3ccc(N(C)C)cc3)c3ccccc3n2[n+]1C | · | · | · | – | – | · | ·
CCC(/C=C1\Sc2ccc(OC)cc2N1CC)=C\c1sc2ccc(OC)cc2[n+]1CCCS(=O)(=O)[O-] | – | – | – | – | – | · | ·
Cc1ccc(C2C3=C(CCCC3=O)Nc3[nH]c(=S)[nH]c(=O)c32)cc1 (stereo not given) | 40.5 | – | – | – | – | 38.2 | –
O=C(OCn1cncn1)c1ccc(Cl)cc1Cl | 53 | – | – | – | – | 29 | –
C/C(=N\Nc1nc(Cl)c(Cl)cc1Cl)c1ccc(S(=O)(=O)NCc2ccco2)cc1 | 48.9 | – | – | – | – | – | –
Cc1cc(C(=O)Nn2cnnc2)ccc1[N+](=O)[O-] | 46.2 | – | – | – | – | 51.1 | –
SMILES | PfM18AAP inh-1 | Platelet DG rel | Rce1 inh | ABHD5-PLIN5 inh | Exocytosis inh | PfM18AAP inh-2 | CTSL1 counter
COCCCNC(=S)NNC(=O)c1cc(Cl)c(O)c(Cl)c1 | 47 | – | – | – | – | – | –
C1CC1C(=NN=C(C1CC1)C1CC1)C1CC1 | · | · | · | – | – | · | ·
CCCCNC(=O)NC1(C(F)(F)F)Oc2ccccc2O1 | 81.0 | – | – | – | – | – | –
OC(Cn1cnnc1)c1ccccc1 (stereo not given) | 79.0 | – | – | – | – | 76.2 | –
CC1(C)CC(=O)C=C(NNC(=O)OC(C)(C)C)C1 | – | – | – | – | – | · | ·
Cc1cc(=O)[nH]c(SCC(=O)c2ccc(O)c(O)c2)n1 | 67.7 | – | – | – | – | 58.7 | –
COc1ccc(OC)c(NC(=O)NC2(C(F)(F)F)Oc3ccccc3O2)c1 | 62.7 | – | – | – | – | – | –
Oc1cc2c(cc1CN1CCc3ccccc3C1)OCO2 | 37.3 | – | – | – | – | – | –
C/C(=N\Nc1ccc(C(=O)O)cc1)c1ccc(S(=O)(=O)NCc2ccco2)cc1 | 35.7 | – | – | – | – | – | –
CC1CN(S(=O)(=O)c2ccc(C(=O)NC3CCCCC3)cc2)CC(C)O1 (stereo not given) | · | · | · | – | – | · | ·
Cc1ccsc1-c1n[nH]c(=S)n1CC(C)C | 33.8 | – | – | – | – | – | –
CC(=O)Nc1nnc(SCC(=O)Nc2ccc3c(c2)OCCO3)s1 | – | – | – | – | – | · | ·
O=c1cc(CN2CCN(Cc3ccccc3)CC2)c2ccc(O)c(O)c2o1 | 48.2 | – | – | – | – | – | –
Cc1sc(NC(=O)C2CCCO2)c(C(N)=O)c1C (stereo not given) | 37 | – | – | – | – | – | –
Nc1nc(Nc2ccccc2)n[nH]1 | 45.3 | – | – | – | – | – | –
CCC(C)n1c(S(=O)(=O)O)nc2ccccc21 (stereo not given) | – | – | – | – | – | · | ·
N#Cc1cnn2cc(-c3ncc(C(F)(F)F)cc3Cl)cnc12 | – | – | – | – | – | · | ·
CCn1c(SCC(=O)Nc2ccc(OC)cc2OC)nc2nc3c(cc2c1=O)COC(C)(C)C3 | – | · | – | – | – | · | ·
COc1cc(/C=N/Nc2ccc(S(N)(=O)=O)cc2[N+](=O)[O-])cc(OC)c1O | 45 | – | – | – | – | – | –
Cc1cc(/C=N/n2cnnc2)c(C)n1-c1ccc(Cl)cc1 | – | – | – | – | – | · | ·
CCCSc1cc(NCCOC(=O)CCC)c([N+](=O)[O-])c2nonc12 | – | – | – | – | – | · | ·
Cc1nnc(N/N=C/c2cc([N+](=O)[O-])c(N3CCC(C)CC3)cc2N2CCC(C)CC2)n1N | 50.1 | – | – | – | – | – | –
CCCNC(=O)C1(C)CCCN(C(=O)c2cccc(C(F)(F)F)c2)C1 (stereo not given) | · | · | · | – | – | · | ·
COc1ccc(C)cc1NC(=O)c1ccoc1C | – | – | – | – | – | · | ·
CCN1/C(=C/c2cc[n+](CCCS(=O)(=O)[O-])c3ccccc23)Sc2ccccc21 | 33.0 | – | – | – | – | – | –
Cc1nsc(Nc2ccc([N+](=O)[O-])cc2)c1C#N | – | – | – | – | – | · | ·
Cc1sc2nc(CSc3ncn[nH]3)[nH]c(=O)c2c1C | 72.1 | – | – | – | – | 70.8 | –
COCCn1nnnc1C(c1ccc(C)cc1)N1CCN(Cc2ccc3c(c2)OCO3)CC1 (stereo not given) | – | – | – | – | – | · | ·
